Reference: PubChem BioAssay (NCI)
This is part of a sample that, as a whole, favours compounds with a hit. Of some 83,000 tested, about 20% had one in any assay.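 The test compound was applied at a single concentration to cells in 96-well plates for 48 hours, and percent growth was recorded.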 Activity calls are given as the source filed them. Rule for the calls: active = growth percent below 10; inactive = the rest.

What was measured:
Assay in all cases: NCI-60 one-dose screen, 48 h (100 = growth as untreated, 0 = no growth, -100 = all killed)
Conditions in all cases: 10 µM unless noted
SR leukemia = tested on: SR leukemia
RPMI-8226 leukemia = tested on: RPMI-8226 leukemia
OVCAR-8 ovarian = tested on: OVCAR-8 ovarian
OVCAR-5 ovarian = tested on: OVCAR-5 ovarian
OVCAR-4 ovarian = tested on: OVCAR-4 ovarian
SK-OV-3 ovarian = tested on: SK-OV-3 ovarian
IGROV1 ovarian = tested on: IGROV1 ovarian
OVCAR-3 ovarian = tested on: OVCAR-3 ovarian
HS 578T breast = tested on: HS 578T breast
NCI/ADR-RES ovarian = tested on: NCI/ADR-RES ovarian
T-47D breast = tested on: T-47D breast
BT-549 breast = tested on: BT-549 breast
MDA-MB-435 melanoma = tested on: MDA-MB-435 melanoma
SW-620 colon = tested on: SW-620 colon
MCF7 breast = tested on: MCF7 breast
HCT-116 colon = tested on: HCT-116 colon
HCC-2998 colon = tested on: HCC-2998 colon
KM12 colon = tested on: KM12 colon

Measured: growth

COc1cc(-c2nc3ccccc3[nH]2)ccc1OCC(=O)N=Nc1c(O)[nH]c2ccc(Cl)cc12
inactive: NCI/ADR-RES ovarian 89.7%
active: SR leukemia -26.4% | RPMI-8226 leukemia -39.4% | OVCAR-8 ovarian -70.4% | OVCAR-5 ovarian -26.4% | OVCAR-4 ovarian -92.6% | SK-OV-3 ovarian -13.3% | IGROV1 ovarian -53.1% | OVCAR-3 ovarian -97.7% | HS 578T breast -60% | T-47D breast -52% | BT-549 breast 9.87% | MDA-MB-435 melanoma -71.1% | SW-620 colon -67.8% | MCF7 breast -76.9% | HCT-116 colon -83.6% | HCC-2998 colon -62.9% | KM12 colon -87.2%

COc1cc2c(cc1-c1c(C)noc1C)ncc1nc(C3CCOCC3)n([C@@H](C)COC(F)F)c12
active: SK-OV-3 ovarian 2.74% | HS 578T breast 8.31%
inactive: SR leukemia 28.5% | RPMI-8226 leukemia 18.4% | OVCAR-8 ovarian 45% | OVCAR-5 ovarian 65.2% | OVCAR-4 ovarian 46.4% | IGROV1 ovarian 67% | OVCAR-3 ovarian 42.3% | NCI/ADR-RES ovarian 50.6% | T-47D breast 38.1% | BT-549 breast 64.1% | MDA-MB-435 melanoma 39.7% | SW-620 colon 63.4% | MCF7 breast 18.4% | HCT-116 colon 30.5% | HCC-2998 colon 43.3% | KM12 colon 48.8%

Cn1cc(-c2nonc2-c2c[nH]c3ccc(F)cc23)c2cccnc21
inactive: SR leukemia 58.7% | RPMI-8226 leukemia 69.2% | OVCAR-8 ovarian 89.1% | OVCAR-5 ovarian 90.9% | OVCAR-4 ovarian 71.3% | SK-OV-3 ovarian 87.1% | IGROV1 ovarian 61.7% | OVCAR-3 ovarian 82% | HS 578T breast 72.9% | NCI/ADR-RES ovarian 73.1% | T-47D breast 16.2% | BT-549 breast 93.1% | MDA-MB-435 melanoma 62.3% | SW-620 colon 97.3% | MCF7 breast 23.5% | HCT-116 colon 90.9% | HCC-2998 colon 91.8% | KM12 colon 67.4%

Clc1ccc2c(NCCNc3nc(N4CCOCC4)nc4ccccc34)ccnc2c1
inactive: OVCAR-5 ovarian 51.8% | IGROV1 ovarian 48.8% | NCI/ADR-RES ovarian 47.9% | BT-549 breast 93.5% | SW-620 colon 11.2% | MCF7 breast 38.8% | HCC-2998 colon 32.3% | KM12 colon 13.3%
active: SR leukemia -23.5% | RPMI-8226 leukemia -37% | OVCAR-8 ovarian -25.8% | OVCAR-4 ovarian 3.78% | SK-OV-3 ovarian -37.8% | OVCAR-3 ovarian -75% | HS 578T breast -13.9% | T-47D breast -15% | MDA-MB-435 melanoma -8.79% | HCT-116 colon -7.53%

CCOc1cc2ncc(C#N)c(Nc3ccc(OCc4cccc(F)c4)c(Cl)c3)c2cc1NC(=O)CC1CCSS1 (stereo unspecified)
inactive: RPMI-8226 leukemia 62.4% | OVCAR-8 ovarian 44.2% | OVCAR-5 ovarian 84.1% | OVCAR-3 ovarian 37.3% | HS 578T breast 55.9% | NCI/ADR-RES ovarian 78.9% | BT-549 breast 44.6% | SW-620 colon 90.4%
active: SR leukemia -9.65% | OVCAR-4 ovarian -33.3% | SK-OV-3 ovarian -93.6% | IGROV1 ovarian -2.65% | T-47D breast -0.0513% | MDA-MB-435 melanoma -26.4% | MCF7 breast 2.9% | HCT-116 colon -24.7% | HCC-2998 colon -25.1% | KM12 colon -67.6%

Cc1cc(N2CCN(C)CC2)nc(NC2CCCC(Nc3ccnc4cc(Cl)ccc34)C2)n1 (stereo unspecified)
inactive: OVCAR-4 ovarian 20.3% | SK-OV-3 ovarian 18.6% | IGROV1 ovarian 10.5% | NCI/ADR-RES ovarian 18.7% | KM12 colon 10.4%
active: SR leukemia -31% | RPMI-8226 leukemia -47.8% | OVCAR-8 ovarian 5.87% | OVCAR-5 ovarian 9.67% | OVCAR-3 ovarian -18.7% | HS 578T breast -18.7% | T-47D breast -48.5% | BT-549 breast -41.9% | MDA-MB-435 melanoma -86% | SW-620 colon 2.79% | MCF7 breast -10.5% | HCT-116 colon -69.6% | HCC-2998 colon 8.13%

Cc1ccccc1COc1ccc(-c2ccnn2-c2ccc(Cl)cc2)cc1
active: MDA-MB-435 melanoma 0.81%
inactive: SR leukemia 33.8% | RPMI-8226 leukemia 77.6% | OVCAR-8 ovarian 75.3% | OVCAR-5 ovarian 91.7% | OVCAR-4 ovarian 85.7% | SK-OV-3 ovarian 63.7% | IGROV1 ovarian 57.5% | OVCAR-3 ovarian 26.6% | HS 578T breast 60.9% | NCI/ADR-RES ovarian 38% | T-47D breast 65.4% | BT-549 breast 75% | SW-620 colon 29.7% | MCF7 breast 31.9% | HCT-116 colon 38.1% | HCC-2998 colon 89.1% | KM12 colon 50.7%

c1ccc(Cn2cc(-c3nc4ccccc4s3)c3cccnc32)cc1
inactive: SR leukemia 112% | RPMI-8226 leukemia 99.9% | OVCAR-8 ovarian 106% | OVCAR-5 ovarian 103% | OVCAR-4 ovarian 90.9% | SK-OV-3 ovarian 96.1% | IGROV1 ovarian 94.3% | OVCAR-3 ovarian 95.6% | HS 578T breast 110% | NCI/ADR-RES ovarian 98.6% | T-47D breast 94% | BT-549 breast 106% | MDA-MB-435 melanoma 104% | SW-620 colon 105% | MCF7 breast 75.4% | HCT-116 colon 100% | HCC-2998 colon 107% | KM12 colon 92.6%

Nc1n[nH]c2ccc([C@@H]3Nc4cc5c(cc4[C@H]4C6CCC(C6)[C@@H]34)C(=O)NC5)cc12 (stereo partly specified)
active: SR leukemia 8.36% | OVCAR-3 ovarian -3.29% | BT-549 breast -0.949% | MDA-MB-435 melanoma -21.5% | HCT-116 colon 6.53% | KM12 colon 8.14%
inactive: RPMI-8226 leukemia 34.6% | OVCAR-8 ovarian 21.5% | OVCAR-5 ovarian 33.1% | OVCAR-4 ovarian 30.7% | SK-OV-3 ovarian 42.1% | IGROV1 ovarian 12.6% | HS 578T breast 24.5% | NCI/ADR-RES ovarian 69% | T-47D breast 76.9% | SW-620 colon 18.5% | MCF7 breast 17.2% | HCC-2998 colon 17.1%

O=C(N/N=C/c1ccccc1O)c1ccccc1Nc1ccnc(C(F)(F)F)c1
active: SR leukemia -13.9% | RPMI-8226 leukemia -22% | IGROV1 ovarian 1.57% | NCI/ADR-RES ovarian 7.23% | MCF7 breast 8.24%
inactive: OVCAR-8 ovarian 14.9% | OVCAR-5 ovarian 20.6% | OVCAR-4 ovarian 22.4% | SK-OV-3 ovarian 11.4% | OVCAR-3 ovarian 35.7% | HS 578T breast 34.3% | T-47D breast 19.4% | BT-549 breast 30.1% | MDA-MB-435 melanoma 32.4% | SW-620 colon 35% | HCT-116 colon 14.4% | HCC-2998 colon 46% | KM12 colon 32.4%

Cc1cc2nc(NC(=O)CN3CCN(CCN4C(=O)c5cccc6cccc(c56)C4=O)CC3)sc2cc1C
inactive: SR leukemia 35.3% | RPMI-8226 leukemia 57.8% | OVCAR-8 ovarian 79.7% | OVCAR-5 ovarian 93.6% | OVCAR-4 ovarian 84.3% | SK-OV-3 ovarian 102% | IGROV1 ovarian 77.6% | OVCAR-3 ovarian 101% | HS 578T breast 92% | NCI/ADR-RES ovarian 79% | T-47D breast 83.9% | BT-549 breast 86.1% | MDA-MB-435 melanoma 91.4% | SW-620 colon 96% | MCF7 breast 74.8% | HCT-116 colon 74.7% | HCC-2998 colon 101% | KM12 colon 92.5%

Cn1cc(-c2nonc2-c2cn(C)c3ccc(F)cc23)c2cc(F)ccc21
inactive: SR leukemia 31.8% | RPMI-8226 leukemia 81.4% | OVCAR-8 ovarian 81.7% | OVCAR-5 ovarian 92% | OVCAR-4 ovarian 79% | SK-OV-3 ovarian 45.1% | IGROV1 ovarian 52.5% | OVCAR-3 ovarian 23.4% | HS 578T breast 52.2% | NCI/ADR-RES ovarian 30.9% | T-47D breast 64.7% | BT-549 breast 68.6% | SW-620 colon 22.2% | MCF7 breast 27.9% | HCT-116 colon 28.2% | HCC-2998 colon 73% | KM12 colon 33%
active: MDA-MB-435 melanoma -4.48%

Cc1ncc(C(=O)Nc2ccc(CN3CCN(C)CC3)c(C(F)(F)F)c2)cc1C#Cc1cnc2cccnn12
active: SR leukemia -14.9% | RPMI-8226 leukemia 2.24% | OVCAR-8 ovarian 6.1% | OVCAR-4 ovarian -17% | IGROV1 ovarian 5.84% | OVCAR-3 ovarian -0.593% | HS 578T breast -15.5% | NCI/ADR-RES ovarian 8.62% | BT-549 breast -10.8% | MDA-MB-435 melanoma -54.1% | SW-620 colon -5.14% | MCF7 breast 2.92% | HCT-116 colon 0.541% | KM12 colon -0.978%
inactive: OVCAR-5 ovarian 13.8% | SK-OV-3 ovarian 22.9% | T-47D breast 40% | HCC-2998 colon 11.1%

NS(=O)(=O)c1ccc(CN=C2NC(=O)S/C2=C\c2ccc(Br)cc2)cc1
inactive: SR leukemia 119% | RPMI-8226 leukemia 99.8% | OVCAR-8 ovarian 106% | OVCAR-5 ovarian 94.1% | OVCAR-4 ovarian 112% | SK-OV-3 ovarian 94.3% | IGROV1 ovarian 96.9% | OVCAR-3 ovarian 106% | HS 578T breast 97.6% | NCI/ADR-RES ovarian 105% | T-47D breast 99.2% | BT-549 breast 103% | MDA-MB-435 melanoma 101% | SW-620 colon 97.9% | MCF7 breast 93.5% | HCT-116 colon 94.7% | HCC-2998 colon 107% | KM12 colon 109%

CC(=O)NCC1c2c(n(C)c3c(Cl)c(Cl)ccc23)C(=O)NC1(C)C (stereo unspecified)
inactive: SR leukemia 75.2% | RPMI-8226 leukemia 100% | OVCAR-8 ovarian 91.3% | OVCAR-5 ovarian 88.7% | OVCAR-4 ovarian 103% | SK-OV-3 ovarian 116% | IGROV1 ovarian 96.5% | OVCAR-3 ovarian 107% | HS 578T breast 104% | NCI/ADR-RES ovarian 88.1% | T-47D breast 98.5% | BT-549 breast 102% | MDA-MB-435 melanoma 96.4% | SW-620 colon 113% | MCF7 breast 92.1% | HCT-116 colon 94.8% | HCC-2998 colon 93% | KM12 colon 118%

C=CCSSC1N=CNc2nc[nH]c21 (stereo unspecified)
inactive: SR leukemia 13% | OVCAR-8 ovarian 22.6% | OVCAR-5 ovarian 42.7% | OVCAR-4 ovarian 34.4% | IGROV1 ovarian 64.5% | OVCAR-3 ovarian 32.3% | HS 578T breast 54.5% | NCI/ADR-RES ovarian 26.5% | T-47D breast 22.8% | BT-549 breast 47% | MDA-MB-435 melanoma 25.5% | SW-620 colon 35.8% | HCT-116 colon 14.5% | HCC-2998 colon 44.2% | KM12 colon 52.5%
active: RPMI-8226 leukemia -15.1% | SK-OV-3 ovarian 8.8% | MCF7 breast 4.28%

N#Cc1nnn(-c2ccc(S(N)(=O)=O)cc2)c1NCC(=O)c1ccccc1
inactive: SR leukemia 90.7% | RPMI-8226 leukemia 87.5% | OVCAR-8 ovarian 91.6% | OVCAR-5 ovarian 108% | OVCAR-4 ovarian 89.8% | SK-OV-3 ovarian 91.9% | IGROV1 ovarian 99.5% | OVCAR-3 ovarian 106% | HS 578T breast 98.3% | NCI/ADR-RES ovarian 105% | T-47D breast 95.4% | BT-549 breast 98% | MDA-MB-435 melanoma 91.8% | SW-620 colon 97.2% | MCF7 breast 93.3% | HCT-116 colon 95% | HCC-2998 colon 112% | KM12 colon 99.4%
